# In all, about 5,700 compounds went through this assay and about 85 (1%) were called active. The sample holds actives, similar compounds and a random draw of the others, so the mix is not that of the screen. Rule as the data show it: active = p53-positive nuclei above about 36% (passing the limit was not always enough); inactive = the rest.
# Key:
# [1] = p53 stabilisation in HPV-positive human cells, imaging, p53-positive nuclei imaging, 24 h, 48 h (AID 1508601); conditions: 24/48 h
# [2] = biological target: Cellular tumor antigen p53 (Homo sapiens) (UniProt P04637); assay: as above; conditions: 24/48 h, stronger effect = higher value
# Cellular tumor antigen p53 (Homo sapiens), sequence (P04637 whole entry, looked up): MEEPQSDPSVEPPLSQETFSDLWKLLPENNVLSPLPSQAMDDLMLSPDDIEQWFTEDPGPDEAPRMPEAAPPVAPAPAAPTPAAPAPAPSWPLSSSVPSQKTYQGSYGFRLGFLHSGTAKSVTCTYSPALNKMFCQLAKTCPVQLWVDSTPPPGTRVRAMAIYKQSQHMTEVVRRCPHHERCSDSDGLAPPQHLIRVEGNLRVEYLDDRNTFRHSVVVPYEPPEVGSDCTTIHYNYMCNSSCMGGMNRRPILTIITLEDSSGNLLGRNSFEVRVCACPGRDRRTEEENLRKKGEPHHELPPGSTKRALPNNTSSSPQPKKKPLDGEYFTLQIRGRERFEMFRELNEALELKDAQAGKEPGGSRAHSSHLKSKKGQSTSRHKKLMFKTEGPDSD
# [3] = measured here: cell number at 24 h, Library stock concentration: 10 mM
# [4] = measured here: cell number at 48 h, Library stock concentration: 10 mM
# [5] = Library stock concentration: 10 mM
# [6] = measured here: p53 positive nuclei at 24 h, Library stock concentration: 10 mM
# [7] = measured here: cell number at 24 h, concentration not given here
# [8] = measured here: cell number at 48 h, concentration not given here
# [9] = measured here: p53 positive nuclei at 24 h, concentration not given here
# [10] = measured here: cell number at 24 h, Library stock concentration: 80 uM
# [11] = measured here: cell number at 24 h, Library stock concentration: 400 uM
# [12] = measured here: cell number at 24 h, Library stock concentration: 2 mM
# [13] = measured here: cell number at 48 h, Library stock concentration: 80 uM
# [14] = measured here: cell number at 48 h, Library stock concentration: 400 uM
# [15] = measured here: cell number at 48 h, Library stock concentration: 2 mM
# [16] = Library stock concentration: 80 uM
# [17] = Library stock concentration: 400 uM
# [18] = Library stock concentration: 2 mM
# [19] = measured here: p53 positive nuclei at 24 h, Library stock concentration: 80 uM
# [20] = measured here: p53 positive nuclei at 24 h, Library stock concentration: 400 uM
# [21] = measured here: p53 positive nuclei at 24 h, Library stock concentration: 2 mM
structure (smiles),measurement,setting,value
CC(=O)NC(CSC(=S)NSc1ccc(SNC(=S)SCC(NC(C)=O)C(=O)O)cc1)C(=O)O (stereo not given),"nuclei count, normalised","[1]; measured here: cell number at 24 h, Library stock concentration: 500 nM",115%
same,"nuclei count, normalised","[1]; measured here: cell number at 24 h, Library stock concentration: 1.5 uM",108%
same,"nuclei count, normalised","[1]; measured here: cell number at 24 h, Library stock concentration: 4.6 uM",110%
same,"nuclei count, normalised","[1]; measured here: cell number at 24 h, Library stock concentration: 13.7 uM",114%
same,"nuclei count, normalised","[1]; measured here: cell number at 24 h, Library stock concentration: 41 uM",121%
same,"nuclei count, normalised","[1]; measured here: cell number at 24 h, Library stock concentration: 123 uM",119%
same,"nuclei count, normalised","[1]; measured here: cell number at 24 h, Library stock concentration: 370 uM",107%
same,"nuclei count, normalised","[1]; measured here: cell number at 24 h, Library stock concentration: 1.111 mM",105%
same,"nuclei count, normalised","[1]; measured here: cell number at 24 h, Library stock concentration: 3.333 mM",89.8%
same,"nuclei count, normalised",[1]; [3],64.7%
same,"nuclei count, normalised","[1]; measured here: cell number at 48 h, Library stock concentration: 500 nM",111%
same,"nuclei count, normalised","[1]; measured here: cell number at 48 h, Library stock concentration: 1.5 uM",111%
same,"nuclei count, normalised","[1]; measured here: cell number at 48 h, Library stock concentration: 4.6 uM",109%
same,"nuclei count, normalised","[1]; measured here: cell number at 48 h, Library stock concentration: 13.7 uM",109%
same,"nuclei count, normalised","[1]; measured here: cell number at 48 h, Library stock concentration: 41 uM",108%
same,"nuclei count, normalised","[1]; measured here: cell number at 48 h, Library stock concentration: 123 uM",108%
same,"nuclei count, normalised","[1]; measured here: cell number at 48 h, Library stock concentration: 370 uM",106%
same,"nuclei count, normalised","[1]; measured here: cell number at 48 h, Library stock concentration: 1.111 mM",105%
same,"nuclei count, normalised","[1]; measured here: cell number at 48 h, Library stock concentration: 3.333 mM",95.8%
same,"nuclei count, normalised",[1]; [4],68.4%
same,"p53-positive nuclei, normalised",[2]; Library stock concentration: 500 nM,-0.0484% (inactive)
same,"p53-positive nuclei, normalised",[2]; Library stock concentration: 1.5 uM,-0.0573% (inactive)
same,"p53-positive nuclei, normalised",[2]; Library stock concentration: 4.6 uM,0.0306% (inactive)
same,"p53-positive nuclei, normalised",[2]; Library stock concentration: 13.7 uM,-0.0501% (inactive)
same,"p53-positive nuclei, normalised",[2]; Library stock concentration: 41 uM,-0.00296% (inactive)
same,"p53-positive nuclei, normalised",[2]; Library stock concentration: 123 uM,-0.123% (inactive)
same,"p53-positive nuclei, normalised",[2]; Library stock concentration: 370 uM,-0.0406% (inactive)
same,"p53-positive nuclei, normalised",[2]; Library stock concentration: 1.111 mM,0.162% (inactive)
same,"p53-positive nuclei, normalised",[2]; Library stock concentration: 3.333 mM,-0.108% (inactive)
same,"p53-positive nuclei, normalised",[2]; [5],6.19% (inactive)
same,"p53-positive nuclei, normalised","[2]; measured here: p53 positive nuclei at 24 h, Library stock concentration: 500 nM",-0.173%
same,"p53-positive nuclei, normalised","[2]; measured here: p53 positive nuclei at 24 h, Library stock concentration: 1.5 uM",-0.118%
same,"p53-positive nuclei, normalised","[2]; measured here: p53 positive nuclei at 24 h, Library stock concentration: 4.6 uM",-0.113%
same,"p53-positive nuclei, normalised","[2]; measured here: p53 positive nuclei at 24 h, Library stock concentration: 13.7 uM",-0.173%
same,"p53-positive nuclei, normalised","[2]; measured here: p53 positive nuclei at 24 h, Library stock concentration: 41 uM",-0.0102%
same,"p53-positive nuclei, normalised","[2]; measured here: p53 positive nuclei at 24 h, Library stock concentration: 123 uM",-0.173%
same,"p53-positive nuclei, normalised","[2]; measured here: p53 positive nuclei at 24 h, Library stock concentration: 370 uM",-0.0536%
same,"p53-positive nuclei, normalised","[2]; measured here: p53 positive nuclei at 24 h, Library stock concentration: 1.111 mM",0.0142%
same,"p53-positive nuclei, normalised","[2]; measured here: p53 positive nuclei at 24 h, Library stock concentration: 3.333 mM",-0.0287%
same,"p53-positive nuclei, normalised",[2]; [6],16%
COc1cccc2ccc(-c3ccc(C(=O)N(C)C)cc3)nc12,"nuclei count, normalised",[1]; [7],97.5%
same,"nuclei count, normalised",[1]; [8],101%
same,"p53-positive nuclei, normalised",[2]; concentration not given here,0.00257% (inactive)
same,"p53-positive nuclei, normalised",[2]; [9],0.1%
c1ccc(C(OC2CCN(CCCc3nn[nH]n3)CC2)c2ccccc2)cc1,"nuclei count, normalised",[1]; [7],101%
same,"nuclei count, normalised",[1]; [8],102%
same,"p53-positive nuclei, normalised",[2]; concentration not given here,0.0542% (inactive)
same,"p53-positive nuclei, normalised",[2]; [9],0.308%
COc1cc(OC)cc(-c2ccc3ncc4ccc(=O)n(-c5ccc(N6CCNCC6)c(C(F)(F)F)c5)c4c3c2)c1,"nuclei count, normalised",[1]; [10],106%
same,"nuclei count, normalised",[1]; [11],104%
same,"nuclei count, normalised",[1]; [12],101%
same,"nuclei count, normalised",[1]; [3],45.6%
same,"nuclei count, normalised",[1]; [13],111%
same,"nuclei count, normalised",[1]; [14],107%
same,"nuclei count, normalised",[1]; [15],103%
same,"nuclei count, normalised",[1]; [4],30.1%
same,"p53-positive nuclei, normalised",[2]; [16],0.103% (inactive)
same,"p53-positive nuclei, normalised",[2]; [17],0.257% (inactive)
same,"p53-positive nuclei, normalised",[2]; [18],-0.11% (inactive)
same,"p53-positive nuclei, normalised",[2]; [5],10.5% (inactive)
same,"p53-positive nuclei, normalised",[2]; [19],-0.0535%
same,"p53-positive nuclei, normalised",[2]; [20],0.233%
same,"p53-positive nuclei, normalised",[2]; [21],0.0288%
same,"p53-positive nuclei, normalised",[2]; [6],11.7%
CCC(=O)N1CCN(c2ccc(-n3c(=O)ccc4cnc5ccc(-c6cnc7ccccc7c6)cc5c43)cc2C(F)(F)F)CC1,"nuclei count, normalised",[1]; [10],68.5%
same,"nuclei count, normalised",[1]; [11],59.7%
same,"nuclei count, normalised",[1]; [12],55.8%
same,"nuclei count, normalised",[1]; [3],43.7%
same,"nuclei count, normalised",[1]; [13],64.8%
same,"nuclei count, normalised",[1]; [14],49%
same,"nuclei count, normalised",[1]; [15],36.2%
same,"nuclei count, normalised",[1]; [4],21.9%
same,"p53-positive nuclei, normalised",[2]; [16],-0.0521% (inactive)
same,"p53-positive nuclei, normalised",[2]; [17],-0.0367% (inactive)
same,"p53-positive nuclei, normalised",[2]; [18],0.993% (inactive)
same,"p53-positive nuclei, normalised",[2]; [5],11.8% (inactive)
same,"p53-positive nuclei, normalised",[2]; [19],0.45%
same,"p53-positive nuclei, normalised",[2]; [20],0.126%
same,"p53-positive nuclei, normalised",[2]; [21],0.287%
same,"p53-positive nuclei, normalised",[2]; [6],0.768%
COc1ccc(-c2ccc3ncc4c(c3c2)n(-c2ccc(N3CCNCC3)c(C(F)(F)F)c2)c(=O)n4C)cn1,"nuclei count, normalised",[1]; [10],74.5%
same,"nuclei count, normalised",[1]; [11],49.8%
same,"nuclei count, normalised",[1]; [12],37.4%
same,"nuclei count, normalised","[1]; measured here: cell number at 24 h, Library stock concentration: 3.33 mM",46.3%
same,"nuclei count, normalised",[1]; [3],49.1%
same,"nuclei count, normalised",[1]; [13],70.7%
same,"nuclei count, normalised",[1]; [14],39.8%
same,"nuclei count, normalised",[1]; [15],21%
same,"nuclei count, normalised","[1]; measured here: cell number at 48 h, Library stock concentration: 3.33 mM",37.9%
same,"nuclei count, normalised",[1]; [4],37.2%
same,"p53-positive nuclei, normalised",[2]; [16],0.085% (inactive)
same,"p53-positive nuclei, normalised",[2]; [17],22.1% (inactive)
same,"p53-positive nuclei, normalised",[2]; [18],53.3% (active)
same,"p53-positive nuclei, normalised",[2]; Library stock concentration: 3.33 mM,2.2% (inactive)
same,"p53-positive nuclei, normalised",[2]; [5],-0.138% (inactive)
same,"p53-positive nuclei, normalised",[2]; [19],0.126%
same,"p53-positive nuclei, normalised",[2]; [20],1.06%
same,"p53-positive nuclei, normalised",[2]; [21],14.2%
same,"p53-positive nuclei, normalised","[2]; measured here: p53 positive nuclei at 24 h, Library stock concentration: 3.33 mM",3.51%
same,"p53-positive nuclei, normalised",[2]; [6],-0.0446%

# From PubChem BioAssay AID1508601 (ICCB-Longwood Screening Facility, Harvard Medical School, 2020)
